Experimental data published in ChEMBL document CHEMBL1961873, “Compounds: GSK PKIS; Assays: Nanosyn kinase panel” (2012).
“And” between values parts separate entries of the source, which are not always exact repeats. Equal values may be shown once.

Experiments:
[1] = target: T1, Ephrin type-B receptor 2 (Homo sapiens) (UniProt P29323); conditions: at 1 µM
T1 sequence (whole entry): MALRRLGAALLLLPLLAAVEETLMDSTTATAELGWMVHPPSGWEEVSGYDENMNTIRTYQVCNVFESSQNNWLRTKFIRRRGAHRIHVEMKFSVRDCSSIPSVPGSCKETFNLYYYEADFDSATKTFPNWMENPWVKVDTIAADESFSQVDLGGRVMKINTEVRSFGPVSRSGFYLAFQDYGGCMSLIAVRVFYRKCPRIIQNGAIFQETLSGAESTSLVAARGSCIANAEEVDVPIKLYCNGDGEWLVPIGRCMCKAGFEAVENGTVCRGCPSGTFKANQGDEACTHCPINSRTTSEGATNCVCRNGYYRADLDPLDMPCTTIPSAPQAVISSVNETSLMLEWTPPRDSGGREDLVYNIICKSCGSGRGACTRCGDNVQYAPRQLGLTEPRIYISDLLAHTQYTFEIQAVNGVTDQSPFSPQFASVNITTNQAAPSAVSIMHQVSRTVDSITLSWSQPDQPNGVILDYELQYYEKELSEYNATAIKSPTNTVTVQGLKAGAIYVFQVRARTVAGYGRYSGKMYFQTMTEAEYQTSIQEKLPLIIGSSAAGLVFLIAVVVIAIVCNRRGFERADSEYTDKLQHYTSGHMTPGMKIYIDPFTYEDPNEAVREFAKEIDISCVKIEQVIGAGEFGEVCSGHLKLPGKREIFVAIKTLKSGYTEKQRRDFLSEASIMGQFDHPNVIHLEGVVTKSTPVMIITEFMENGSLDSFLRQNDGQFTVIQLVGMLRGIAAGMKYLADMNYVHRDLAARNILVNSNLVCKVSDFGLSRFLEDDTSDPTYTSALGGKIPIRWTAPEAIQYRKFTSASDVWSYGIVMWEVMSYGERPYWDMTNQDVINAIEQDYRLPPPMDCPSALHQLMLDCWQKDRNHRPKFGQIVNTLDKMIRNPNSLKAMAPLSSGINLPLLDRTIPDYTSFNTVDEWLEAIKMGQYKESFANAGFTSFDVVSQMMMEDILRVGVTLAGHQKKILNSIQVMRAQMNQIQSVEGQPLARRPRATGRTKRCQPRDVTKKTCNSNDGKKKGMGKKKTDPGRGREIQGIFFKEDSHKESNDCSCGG

[2] = target: T2, Ephrin type-B receptor 3 (Homo sapiens) (UniProt P54753); conditions: at 0.1 µM
T2 sequence (whole entry): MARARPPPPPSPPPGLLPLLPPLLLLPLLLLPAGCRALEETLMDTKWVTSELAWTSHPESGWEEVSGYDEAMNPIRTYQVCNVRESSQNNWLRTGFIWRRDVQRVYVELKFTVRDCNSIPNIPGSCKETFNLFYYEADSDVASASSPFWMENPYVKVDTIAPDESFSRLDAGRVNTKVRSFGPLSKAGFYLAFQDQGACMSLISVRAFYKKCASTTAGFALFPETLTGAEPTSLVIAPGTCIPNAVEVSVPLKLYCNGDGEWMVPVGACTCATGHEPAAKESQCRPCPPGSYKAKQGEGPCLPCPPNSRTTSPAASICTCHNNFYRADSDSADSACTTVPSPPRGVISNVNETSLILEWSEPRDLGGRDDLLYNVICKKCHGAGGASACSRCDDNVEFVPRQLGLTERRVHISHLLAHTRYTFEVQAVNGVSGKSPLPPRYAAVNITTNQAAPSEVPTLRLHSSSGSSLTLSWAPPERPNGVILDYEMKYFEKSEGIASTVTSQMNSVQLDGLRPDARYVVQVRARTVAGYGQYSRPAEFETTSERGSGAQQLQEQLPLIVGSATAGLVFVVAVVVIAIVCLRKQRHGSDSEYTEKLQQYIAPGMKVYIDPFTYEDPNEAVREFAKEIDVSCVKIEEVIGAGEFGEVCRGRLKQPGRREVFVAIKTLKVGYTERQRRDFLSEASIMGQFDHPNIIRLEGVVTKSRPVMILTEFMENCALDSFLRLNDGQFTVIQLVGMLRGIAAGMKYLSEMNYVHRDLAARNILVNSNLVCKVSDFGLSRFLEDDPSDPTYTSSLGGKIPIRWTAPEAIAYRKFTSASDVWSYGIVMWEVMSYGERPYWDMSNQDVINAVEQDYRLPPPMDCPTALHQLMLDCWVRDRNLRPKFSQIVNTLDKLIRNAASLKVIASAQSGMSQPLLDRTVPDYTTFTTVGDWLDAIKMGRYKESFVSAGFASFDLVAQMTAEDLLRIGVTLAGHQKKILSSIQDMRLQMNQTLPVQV

[3] = target: T2, Ephrin type-B receptor 3 (Homo sapiens); conditions: at 1 µM
[4] = target: T3, Ephrin type-B receptor 4 (Homo sapiens) (UniProt P54760); conditions: at 0.1 µM
T3 sequence (whole entry): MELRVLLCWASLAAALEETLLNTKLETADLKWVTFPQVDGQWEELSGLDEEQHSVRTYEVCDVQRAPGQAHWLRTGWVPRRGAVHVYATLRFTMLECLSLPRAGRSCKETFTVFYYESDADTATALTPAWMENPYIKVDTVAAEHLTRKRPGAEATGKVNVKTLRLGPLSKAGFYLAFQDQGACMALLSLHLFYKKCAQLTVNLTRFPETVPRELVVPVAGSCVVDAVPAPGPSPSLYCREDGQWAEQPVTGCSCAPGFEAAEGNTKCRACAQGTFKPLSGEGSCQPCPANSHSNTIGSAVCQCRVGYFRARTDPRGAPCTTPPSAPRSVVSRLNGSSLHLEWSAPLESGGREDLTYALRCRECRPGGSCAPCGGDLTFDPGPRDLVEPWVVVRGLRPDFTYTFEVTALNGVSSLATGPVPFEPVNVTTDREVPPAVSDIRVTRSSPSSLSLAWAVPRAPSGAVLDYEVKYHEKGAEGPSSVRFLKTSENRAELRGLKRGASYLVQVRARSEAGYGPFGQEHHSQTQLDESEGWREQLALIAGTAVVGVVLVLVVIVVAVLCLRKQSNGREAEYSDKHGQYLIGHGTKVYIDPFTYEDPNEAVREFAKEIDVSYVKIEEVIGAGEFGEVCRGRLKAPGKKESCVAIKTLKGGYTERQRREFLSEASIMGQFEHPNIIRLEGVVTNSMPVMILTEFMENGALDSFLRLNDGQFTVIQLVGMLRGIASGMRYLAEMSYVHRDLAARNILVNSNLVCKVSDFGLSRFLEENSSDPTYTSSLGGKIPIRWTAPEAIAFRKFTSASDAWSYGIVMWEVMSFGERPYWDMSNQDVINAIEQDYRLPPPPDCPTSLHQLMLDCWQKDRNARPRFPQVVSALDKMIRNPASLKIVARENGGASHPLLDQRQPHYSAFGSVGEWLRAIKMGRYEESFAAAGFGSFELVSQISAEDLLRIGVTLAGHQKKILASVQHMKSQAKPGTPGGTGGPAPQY

[5] = target: T3, Ephrin type-B receptor 4 (Homo sapiens); conditions: at 1 µM
[6] = target: Receptor tyrosine-protein kinase erbB-2 (Homo sapiens) (UniProt P04626); conditions: at 0.1 µM
[7] = target: Receptor tyrosine-protein kinase erbB-2 (Homo sapiens) (UniProt P04626); conditions: at 1 µM
[8] = target: Receptor tyrosine-protein kinase erbB-4 (Homo sapiens) (UniProt Q15303); conditions: at 0.1 µM
[9] = target: Receptor tyrosine-protein kinase erbB-4 (Homo sapiens) (UniProt Q15303); conditions: at 1 µM
[10] = target: Tyrosine-protein kinase Fer (Homo sapiens) (UniProt P16591); conditions: at 0.1 µM;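 note: reported figures are averaged percent inhibition of FER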
Sequence of Tyrosine-protein kinase Fer (Homo sapiens) (P16591 whole entry, looked up): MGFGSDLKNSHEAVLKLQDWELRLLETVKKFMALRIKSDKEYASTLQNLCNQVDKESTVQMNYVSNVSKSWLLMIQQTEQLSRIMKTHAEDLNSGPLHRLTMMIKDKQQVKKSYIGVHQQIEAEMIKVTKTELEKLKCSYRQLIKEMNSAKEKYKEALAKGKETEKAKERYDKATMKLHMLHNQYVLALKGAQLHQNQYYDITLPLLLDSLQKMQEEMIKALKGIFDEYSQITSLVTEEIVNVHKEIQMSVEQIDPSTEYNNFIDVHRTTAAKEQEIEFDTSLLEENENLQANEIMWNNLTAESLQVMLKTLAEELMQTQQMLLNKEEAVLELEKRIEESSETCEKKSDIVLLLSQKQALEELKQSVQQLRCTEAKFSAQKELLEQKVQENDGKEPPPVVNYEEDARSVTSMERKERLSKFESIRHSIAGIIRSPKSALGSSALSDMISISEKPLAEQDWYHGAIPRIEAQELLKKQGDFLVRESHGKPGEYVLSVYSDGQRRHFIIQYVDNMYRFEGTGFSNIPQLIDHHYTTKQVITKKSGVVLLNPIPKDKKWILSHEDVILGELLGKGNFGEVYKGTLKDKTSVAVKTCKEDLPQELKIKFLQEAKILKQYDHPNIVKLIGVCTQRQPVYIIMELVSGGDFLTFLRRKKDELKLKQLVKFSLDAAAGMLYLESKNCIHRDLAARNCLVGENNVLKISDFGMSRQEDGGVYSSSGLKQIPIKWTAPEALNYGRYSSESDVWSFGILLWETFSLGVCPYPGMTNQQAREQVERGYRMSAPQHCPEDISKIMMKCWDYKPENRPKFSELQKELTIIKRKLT

Sequence of Receptor tyrosine-protein kinase erbB-2 (Homo sapiens) (P04626 whole entry): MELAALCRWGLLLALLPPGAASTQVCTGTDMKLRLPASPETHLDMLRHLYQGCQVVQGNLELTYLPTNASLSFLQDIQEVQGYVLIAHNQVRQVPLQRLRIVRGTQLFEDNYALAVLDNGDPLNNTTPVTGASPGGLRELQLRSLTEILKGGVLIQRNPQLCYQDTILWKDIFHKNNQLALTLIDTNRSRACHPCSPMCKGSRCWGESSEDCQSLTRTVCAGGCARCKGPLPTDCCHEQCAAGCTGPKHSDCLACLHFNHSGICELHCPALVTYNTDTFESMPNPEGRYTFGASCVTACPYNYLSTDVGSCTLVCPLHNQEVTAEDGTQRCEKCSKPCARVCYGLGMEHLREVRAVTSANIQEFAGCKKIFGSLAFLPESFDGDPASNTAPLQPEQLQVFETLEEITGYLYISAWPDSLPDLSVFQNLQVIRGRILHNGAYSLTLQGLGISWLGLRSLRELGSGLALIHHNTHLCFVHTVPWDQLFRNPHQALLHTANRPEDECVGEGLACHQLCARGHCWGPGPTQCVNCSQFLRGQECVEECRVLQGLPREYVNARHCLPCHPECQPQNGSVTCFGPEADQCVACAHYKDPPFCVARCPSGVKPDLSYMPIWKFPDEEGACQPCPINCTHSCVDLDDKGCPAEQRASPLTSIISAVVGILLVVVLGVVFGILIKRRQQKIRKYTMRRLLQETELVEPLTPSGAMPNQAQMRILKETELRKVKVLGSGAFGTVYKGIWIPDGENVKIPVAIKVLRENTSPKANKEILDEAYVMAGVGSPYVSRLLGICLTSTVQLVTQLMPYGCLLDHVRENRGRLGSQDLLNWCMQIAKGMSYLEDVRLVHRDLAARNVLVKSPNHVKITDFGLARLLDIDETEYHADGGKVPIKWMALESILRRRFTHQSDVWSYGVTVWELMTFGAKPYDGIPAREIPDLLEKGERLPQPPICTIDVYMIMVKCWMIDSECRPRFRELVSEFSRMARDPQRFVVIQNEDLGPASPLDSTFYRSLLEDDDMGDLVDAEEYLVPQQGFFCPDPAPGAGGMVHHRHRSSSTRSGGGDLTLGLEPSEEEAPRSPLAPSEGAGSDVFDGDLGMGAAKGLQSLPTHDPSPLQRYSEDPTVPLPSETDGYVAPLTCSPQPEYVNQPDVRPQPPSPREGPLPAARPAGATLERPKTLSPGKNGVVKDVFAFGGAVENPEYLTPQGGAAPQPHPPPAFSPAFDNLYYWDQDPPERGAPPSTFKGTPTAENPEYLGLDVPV
Sequence of Receptor tyrosine-protein kinase erbB-4 (Homo sapiens) (Q15303 whole entry): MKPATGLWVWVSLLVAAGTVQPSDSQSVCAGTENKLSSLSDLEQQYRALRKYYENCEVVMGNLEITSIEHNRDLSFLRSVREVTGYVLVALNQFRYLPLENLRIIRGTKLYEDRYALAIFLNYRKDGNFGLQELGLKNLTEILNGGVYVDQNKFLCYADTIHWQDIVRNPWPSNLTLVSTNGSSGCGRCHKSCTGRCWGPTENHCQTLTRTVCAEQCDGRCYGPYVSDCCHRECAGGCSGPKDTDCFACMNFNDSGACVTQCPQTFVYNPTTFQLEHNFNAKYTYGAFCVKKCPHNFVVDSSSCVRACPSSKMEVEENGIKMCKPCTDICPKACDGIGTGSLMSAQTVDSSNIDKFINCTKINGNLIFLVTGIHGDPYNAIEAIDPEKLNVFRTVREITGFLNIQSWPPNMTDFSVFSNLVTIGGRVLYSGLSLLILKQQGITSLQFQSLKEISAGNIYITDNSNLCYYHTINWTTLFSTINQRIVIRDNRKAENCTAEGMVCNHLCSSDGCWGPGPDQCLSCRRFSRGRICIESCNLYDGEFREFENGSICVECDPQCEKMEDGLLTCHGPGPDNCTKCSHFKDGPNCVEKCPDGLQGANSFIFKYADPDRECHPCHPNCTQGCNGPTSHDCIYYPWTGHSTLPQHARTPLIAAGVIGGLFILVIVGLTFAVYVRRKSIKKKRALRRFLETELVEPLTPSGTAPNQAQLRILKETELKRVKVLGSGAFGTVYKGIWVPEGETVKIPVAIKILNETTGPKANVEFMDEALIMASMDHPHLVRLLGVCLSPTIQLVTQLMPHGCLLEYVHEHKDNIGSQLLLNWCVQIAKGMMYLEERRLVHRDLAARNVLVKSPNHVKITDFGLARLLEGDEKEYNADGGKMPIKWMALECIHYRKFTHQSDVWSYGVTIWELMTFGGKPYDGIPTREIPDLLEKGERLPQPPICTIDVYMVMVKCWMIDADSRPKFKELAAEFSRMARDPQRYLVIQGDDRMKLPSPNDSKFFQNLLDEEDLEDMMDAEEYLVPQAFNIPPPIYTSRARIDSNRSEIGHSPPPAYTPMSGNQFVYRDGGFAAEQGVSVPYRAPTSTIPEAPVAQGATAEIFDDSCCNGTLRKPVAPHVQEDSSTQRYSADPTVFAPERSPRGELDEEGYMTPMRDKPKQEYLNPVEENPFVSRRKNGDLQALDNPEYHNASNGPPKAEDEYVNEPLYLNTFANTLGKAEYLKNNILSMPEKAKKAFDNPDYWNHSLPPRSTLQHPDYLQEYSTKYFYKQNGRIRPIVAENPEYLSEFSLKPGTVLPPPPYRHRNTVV

Row | Compound | inhibition [1] | inhibition [2] | inhibition [3] | inhibition [4] | inhibition [5] | inhibition [6] | inhibition [7] | inhibition [8] | inhibition [9] | inhibition [10]
1 | Nc1nonc1-c1nc2cnccc2n1C1CC1 | 14.2% and 3.79% | 5.08% and 1.12% | 6.13% and -2.08% | 2.51% and -2.43% | 1.45% and -3.41% | 1.64% and 0.4% | -1.67% and -0.01% | 1.55% and 2.22% | 6.98% and 0.35% | 2% and 1.26%
2 | Cc1nnc(-c2cccc(-c3ccc(C(=O)NCC4CC4)cc3)c2)o1 | 9.32% | 4.24% | 5.58% | 1.46% | 2.08% | 2.59% | 5.51% | 8.69% | 12.5% | 3.39%
3 | CN1CCC(n2cnc(-c3ccc(F)cc3)c2-c2ccnc(NCCO)n2)CC1 | 10.7% | 4.67% | 2% | 1.85% | 8.07% | 0.93% | 6.66% | 9.26% | 12.3% | 7.03%
4 | N#Cc1ccc2c(-c3ccnc(NC4CC4)n3)c(-c3ccc(F)cc3)nn2c1 | 24.5% | 5.62% | 4.39% | -0.62% | 2.45% | 1.97% | 5% | 5.5% | 13.4% | -2.41%
5 | FC(F)(F)CNc1nccc(-c2cnn3ncccc23)n1 | 4.55% | 4.36% | 3.96% | 0.32% | 1.93% | 4.52% | 3.89% | 13.2% | 14% | 1.02%
6 | COc1cccc(-n2ncc3c(N/N=C/c4ccc(C(=O)NCCN(C)C)cc4)ncnc32)c1 | 46.4% | 5.98% | 7.32% | 6.37% | 30.5% | 0.77% | 10.5% | 23.2% | 49.9% | 3.03%
7 | CC1(C)CC(n2cnc(-c3ccc(F)cc3)c2-c2ccnc(N)n2)CC(C)(C)N1 | 4.85% | 3.09% | 1.51% | 0.27% | 0.62% | -1.2% | -3.03% | 0.19% | 3.58% | 3.41%
8 | O=C(O[C@H]1CN[C@H](C#Cc2cc3ncnc(Nc4ccc5c(ccn5Cc5cc(F)ccc5F)c4)c3s2)C1)N1CCOCC1 | 4.17% | 6.61% | 5.15% | 2.46% | 3.04% | 9.01% | 40.9% | 86.9% | 86.3% | 1.31%
9 | CS(=O)(=O)CCNCc1ccc(-c2ccc3ncnc(Nc4ccc(OCc5cccc(C(F)(F)F)c5)cc4)c3c2)o1 | 6.28% | 3.02% | 3.57% | 0.6% | 2.19% | 4.88% | 3.5% | 7.3% | 28.5% | -1.96%
10 | COc1ccc(Nc2ncc(-c3ccccc3)o2)cc1OC | -1.55% | 2.4% | -5.15% | 2.84% | 6.24% | 0.01% | -2.56% | 6.4% | 8.57% | 0.47%
11 | COc1c(C(N)=O)cc(-c2ccc(Cl)cc2)cc1-c1ccc(S(N)(=O)=O)cc1 | 8.13% | 1.93% | 4.65% | 5.71% | 3.61% | 1.74% | 4.75% | 7.58% | 12.9% | 0.34%
12 | O=C(Nc1n[nH]c2nnc(-c3cccnc3)cc12)C1CC1 | 3.72% | 0.63% | 2.01% | 2.37% | 0.6% | -2.7% | -0.28% | -0.62% | 1.8% | -1.4%
13 | Cc1c2ccc(N(C)c3ccnc(Nc4cccc(S(N)(=O)=O)c4)n3)cc2nn1C | 23.3% | 3.38% | 0.55% | 0.19% | 10.3% | 1.55% | -3.44% | 5.59% | 12.1% | 25.1%
14 | CC1=C(C(=O)Nc2ccc3[nH]ncc3c2)C(c2ccc(F)cc2)N=C(c2ccc(C(F)(F)F)nc2)N1 (stereo not given) | 8.11% | 3.81% | 2.31% | 1.15% | 2.78% | 1.68% | 3.01% | 7.98% | 11.7% | 0.93%
15 | NS(=O)(=O)c1ccc(N/N=C2\C(=O)Nc3cccc(CCc4ccncc4)c32)cc1 | 5.15% | 2.41% | 2.85% | 1.21% | 0.87% | -0.81% | 3.74% | 4.66% | 8.01% | 4.04%
16 | CNC(=O)c1cncc(/C=C/c2ccccc2C)c1 | 19.7% | 5.82% | 4.91% | 1.77% | 9.19% | 2.44% | 6.67% | 13.2% | 14.8% | 4.15%
